Measured values reported in the supplement of paper PMC10981050.
Several values for one entry are separate records, joined by “and”; a condition that tells them apart may be missing. Equal values may be shown once. Where a name gives a salt, the structure may show the parent alone.

Columns and labels:
Assay in all cases: cell viability relative to vehicle control; higher = less cytotoxic
Settings in all cases: 10 µM
[1] = system: K562
Procedure, shortened: (§1)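 Screening covered the Selleck bioactive, kinase and epigenetic probe libraries, less identity-inconsistent compounds, on CRISPR-edited mutant clones and isogenic wild-type clones of four leukaemia lines. Cells, at 2000 per well in 50 µL medium, received a single 10 µM acoustically dispensed dose. After 48 h the supernatant was removed and CellTiter-Glo luminescence was read. Viability was analysed in Genedata Screener as percent of the on-plate vehicle control.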

[2] = system: MARIMO
Procedure, shortened: as §1

[3] = system: MOLM14
Procedure, shortened: as §1

[4] = system: OCI-AML2
Procedure, shortened: as §1

Row | SMILES | cell viability ([1]; SRSF2 genotype: SRSF2 P95H/wt) | cell viability ([1]; SRSF2 genotype: SRSF2 wt/wt) [%] | cell viability ([2]; SRSF2 genotype: SRSF2 P95H/wt) [%] | cell viability ([2]; SRSF2 genotype: SRSF2 wt/wt) [%] | cell viability ([3]; SRSF2 genotype: SRSF2 P95H/wt) [%] | cell viability ([3]; SRSF2 genotype: SRSF2 wt/wt) [%] | cell viability ([4]; SRSF2 genotype: P95H/wt) [%] | cell viability ([4]; SRSF2 genotype: wt/wt) [%]
1 | COc1cc(Nc2ncc3c(n2)-c2ccc(Cl)cc2C(c2c(F)cccc2OC)=NC3)ccc1C(=O)O [MLN8237 (Alisertib)] | 46.2% and 63.8% | 60 | 87.3 | 108 | 30.6 | 17.7 | 43.5 | 44.5
2 | O=C(O)CCC(=O)O [Succinic acid] | 90.3% and 88.2% | 88 | 83.8 | 96.1 | 93.1 | 93.6 | 85.1 | 97.5
3 | CC(C)(C)C(O)C(=Cc1ccc(Cl)cc1)n1cncn1 (stereo not given) [Uniconazole] | 95.8% and 99.3% | 96.5 | 92.2 | 101 | 93.9 | 105 | 93.8 | 91.2
4 | Cc1ccc(-n2sc(=O)n(Cc3ccc(F)cc3)c2=O)cc1 | 78.6% and 73.5% | 78 | 67.2 | 72.6 | 47.6 | 61.8 | 50.6 | 50.9
5 | COc1ccc(CNCc2cccc3ccccc23)cc1 | 91.6% and 97% | 95.1 | 88.5 | 97.4 | 97.4 | 101 | 92.4 | 101
6 | OC[C@H]1NC[C@H](O)[C@@H](O)[C@@H]1O [1-Deoxynojirimycin] | 103% and 98.1% | 94.5 | 103 | 107 | 97.8 | 106 | 96.4 | 108
7 | COC(=O)/C=C/C(=O)OC [Dimethyl Fumarate] | 101% and 108% | 94.7 | 103 | 95.6 | 102 | 99.5 | 111 | 110
8 | CC(=O)O[C@@H]1C[C@H](O)[C@@]23CO[C@@H](O)[C@]1(C)[C@@H]2C[C@@H](O)[C@]1(C)[C@@H]3C(=O)[C@H](OC(C)=O)[C@@]2(C)[C@H](c3ccoc3)C[C@H]3O[C@]321 [Toosendanin] | 45.5% and 43% | 42.4 | 38.2 | 34.2 | 37.1 | 11.1 | 23.8 | 23.9
9 | CC1=C[C@H](O)CC(C)(C)[C@H]1/C=C/C(C)=C/C=C/C(C)=C/C=C/C=C(C)/C=C/C=C(C)/C=C/C1=C(C)C[C@@H](O)CC1(C)C [lutein] | 99.5% and 98.9% | 95.8 | 88.7 | 100 | 88.8 | 110 | 103 | 107
10 | CC(C)(C)NC(=O)c1cncn1C1CCN(c2ccc(-c3nnc(C(F)(F)F)o3)cn2)CC1 | 69% and 57.2% | 63.8 | 53.1 | 64.5 | 56.7 | 45.7 | 8.34 | 20.6
11 | Cc1ccc(-c2csc(NC(=O)c3ccccc3)n2)c(C)c1 | 80.3% and 83.3% | 81.5 | 76.2 | 81 | 94.1 | 92.7 | 63.8 | 66.8
12 | Nc1ccc(-c2cccc(C(=O)Nc3cnc4nc(N5CCOCC5)oc4c3)n2)cn1 | 96.8% and 100% | 91.5 | 98.3 | 91.6 | 86 | 87.5 | 103 | 93.7
13 | Oc1cc(O)c2c(c1)OC(c1ccc(O)c(O)c1)C(O)C2 (single isomer, unassigned; (+)) [(+)-Catechin hydrate] | 103% and 94.1% | 103 | 106 | 103 | 104 | 104 | 104 | 108
14 | COc1ccc2c(c1)c(CC(=O)OCC(=O)O)c(C)n2C(=O)c1ccc(Cl)cc1 [Acemetacin (Emflex)] | 101% and 98.4% | 93.5 | 97.8 | 94.9 | 95.4 | 98.6 | 108 | 104
15 | C[C@@H]1[C@H]2c3cc4c(cc3O[C@@]35OCOC3=CC(=O)[C@H](C[C@H]1C)[C@@H]25)OCO4 [Sauchinone] | 92.2% and 99.5% | 100 | 87.5 | 92.9 | 55.1 | 94.9 | 87.6 | 86.8
16 | C[C@H](Cc1cc2c(c(C(N)=O)c1)N(CCCO)CC2)NCCOc1ccccc1OCC(F)(F)F [Silodosin] | 81.7% and 88.2% | 87.5 | 86.2 | 85.6 | 87.2 | 89.5 | 74.7 | 80
17 | CN(C)C(=O)/C(C#N)=C/c1ccc(-c2nc3cnc4[nH]ccc4c3n2C2CCCCC2)o1 | 99.3% and 98.8% | 98.6 | 80.9 | 89.3 | 49.5 | 71 | 71.5 | 71.5
18 | CN[C@H]1CC[C@@H](c2ccc(Cl)c(Cl)c2)c2ccccc21 [Sertraline HCl] | 30.3% and 54.2% | 52.8 | 41.7 | 48 | 32.7 | 42.9 | 26.2 | 37.5
19 | CC#CCn1c(N2CCC[C@@H](N)C2)nc2c1c(=O)n(Cc1nc(C)c3ccccc3n1)c(=O)n2C [Linagliptin (BI-1356)] | 99% and 103% | 103 | 98 | 97 | 101 | 106 | 110 | 93.6
20 | COCCCOc1ccnc(C[S+]([O-])c2nc3ccccc3[nH]2)c1C (stereo not given) [Rebeprazole sodium] | 95.2% and 93.6% | 101 | 104 | 106 | 95.6 | 102 | 97.4 | 113
